mHTT-CaM PPI inh = inhibitors of human mutant huntingtin-calmodulin interaction; P42858; AlphaScreen His-mHTT/GST-CaM binding, luminescence; inhibition, % at 15 µM; actives 3.6% (n = 190,000); AID 1671202
Target sequence (P42858 whole entry, looked up, change not shown): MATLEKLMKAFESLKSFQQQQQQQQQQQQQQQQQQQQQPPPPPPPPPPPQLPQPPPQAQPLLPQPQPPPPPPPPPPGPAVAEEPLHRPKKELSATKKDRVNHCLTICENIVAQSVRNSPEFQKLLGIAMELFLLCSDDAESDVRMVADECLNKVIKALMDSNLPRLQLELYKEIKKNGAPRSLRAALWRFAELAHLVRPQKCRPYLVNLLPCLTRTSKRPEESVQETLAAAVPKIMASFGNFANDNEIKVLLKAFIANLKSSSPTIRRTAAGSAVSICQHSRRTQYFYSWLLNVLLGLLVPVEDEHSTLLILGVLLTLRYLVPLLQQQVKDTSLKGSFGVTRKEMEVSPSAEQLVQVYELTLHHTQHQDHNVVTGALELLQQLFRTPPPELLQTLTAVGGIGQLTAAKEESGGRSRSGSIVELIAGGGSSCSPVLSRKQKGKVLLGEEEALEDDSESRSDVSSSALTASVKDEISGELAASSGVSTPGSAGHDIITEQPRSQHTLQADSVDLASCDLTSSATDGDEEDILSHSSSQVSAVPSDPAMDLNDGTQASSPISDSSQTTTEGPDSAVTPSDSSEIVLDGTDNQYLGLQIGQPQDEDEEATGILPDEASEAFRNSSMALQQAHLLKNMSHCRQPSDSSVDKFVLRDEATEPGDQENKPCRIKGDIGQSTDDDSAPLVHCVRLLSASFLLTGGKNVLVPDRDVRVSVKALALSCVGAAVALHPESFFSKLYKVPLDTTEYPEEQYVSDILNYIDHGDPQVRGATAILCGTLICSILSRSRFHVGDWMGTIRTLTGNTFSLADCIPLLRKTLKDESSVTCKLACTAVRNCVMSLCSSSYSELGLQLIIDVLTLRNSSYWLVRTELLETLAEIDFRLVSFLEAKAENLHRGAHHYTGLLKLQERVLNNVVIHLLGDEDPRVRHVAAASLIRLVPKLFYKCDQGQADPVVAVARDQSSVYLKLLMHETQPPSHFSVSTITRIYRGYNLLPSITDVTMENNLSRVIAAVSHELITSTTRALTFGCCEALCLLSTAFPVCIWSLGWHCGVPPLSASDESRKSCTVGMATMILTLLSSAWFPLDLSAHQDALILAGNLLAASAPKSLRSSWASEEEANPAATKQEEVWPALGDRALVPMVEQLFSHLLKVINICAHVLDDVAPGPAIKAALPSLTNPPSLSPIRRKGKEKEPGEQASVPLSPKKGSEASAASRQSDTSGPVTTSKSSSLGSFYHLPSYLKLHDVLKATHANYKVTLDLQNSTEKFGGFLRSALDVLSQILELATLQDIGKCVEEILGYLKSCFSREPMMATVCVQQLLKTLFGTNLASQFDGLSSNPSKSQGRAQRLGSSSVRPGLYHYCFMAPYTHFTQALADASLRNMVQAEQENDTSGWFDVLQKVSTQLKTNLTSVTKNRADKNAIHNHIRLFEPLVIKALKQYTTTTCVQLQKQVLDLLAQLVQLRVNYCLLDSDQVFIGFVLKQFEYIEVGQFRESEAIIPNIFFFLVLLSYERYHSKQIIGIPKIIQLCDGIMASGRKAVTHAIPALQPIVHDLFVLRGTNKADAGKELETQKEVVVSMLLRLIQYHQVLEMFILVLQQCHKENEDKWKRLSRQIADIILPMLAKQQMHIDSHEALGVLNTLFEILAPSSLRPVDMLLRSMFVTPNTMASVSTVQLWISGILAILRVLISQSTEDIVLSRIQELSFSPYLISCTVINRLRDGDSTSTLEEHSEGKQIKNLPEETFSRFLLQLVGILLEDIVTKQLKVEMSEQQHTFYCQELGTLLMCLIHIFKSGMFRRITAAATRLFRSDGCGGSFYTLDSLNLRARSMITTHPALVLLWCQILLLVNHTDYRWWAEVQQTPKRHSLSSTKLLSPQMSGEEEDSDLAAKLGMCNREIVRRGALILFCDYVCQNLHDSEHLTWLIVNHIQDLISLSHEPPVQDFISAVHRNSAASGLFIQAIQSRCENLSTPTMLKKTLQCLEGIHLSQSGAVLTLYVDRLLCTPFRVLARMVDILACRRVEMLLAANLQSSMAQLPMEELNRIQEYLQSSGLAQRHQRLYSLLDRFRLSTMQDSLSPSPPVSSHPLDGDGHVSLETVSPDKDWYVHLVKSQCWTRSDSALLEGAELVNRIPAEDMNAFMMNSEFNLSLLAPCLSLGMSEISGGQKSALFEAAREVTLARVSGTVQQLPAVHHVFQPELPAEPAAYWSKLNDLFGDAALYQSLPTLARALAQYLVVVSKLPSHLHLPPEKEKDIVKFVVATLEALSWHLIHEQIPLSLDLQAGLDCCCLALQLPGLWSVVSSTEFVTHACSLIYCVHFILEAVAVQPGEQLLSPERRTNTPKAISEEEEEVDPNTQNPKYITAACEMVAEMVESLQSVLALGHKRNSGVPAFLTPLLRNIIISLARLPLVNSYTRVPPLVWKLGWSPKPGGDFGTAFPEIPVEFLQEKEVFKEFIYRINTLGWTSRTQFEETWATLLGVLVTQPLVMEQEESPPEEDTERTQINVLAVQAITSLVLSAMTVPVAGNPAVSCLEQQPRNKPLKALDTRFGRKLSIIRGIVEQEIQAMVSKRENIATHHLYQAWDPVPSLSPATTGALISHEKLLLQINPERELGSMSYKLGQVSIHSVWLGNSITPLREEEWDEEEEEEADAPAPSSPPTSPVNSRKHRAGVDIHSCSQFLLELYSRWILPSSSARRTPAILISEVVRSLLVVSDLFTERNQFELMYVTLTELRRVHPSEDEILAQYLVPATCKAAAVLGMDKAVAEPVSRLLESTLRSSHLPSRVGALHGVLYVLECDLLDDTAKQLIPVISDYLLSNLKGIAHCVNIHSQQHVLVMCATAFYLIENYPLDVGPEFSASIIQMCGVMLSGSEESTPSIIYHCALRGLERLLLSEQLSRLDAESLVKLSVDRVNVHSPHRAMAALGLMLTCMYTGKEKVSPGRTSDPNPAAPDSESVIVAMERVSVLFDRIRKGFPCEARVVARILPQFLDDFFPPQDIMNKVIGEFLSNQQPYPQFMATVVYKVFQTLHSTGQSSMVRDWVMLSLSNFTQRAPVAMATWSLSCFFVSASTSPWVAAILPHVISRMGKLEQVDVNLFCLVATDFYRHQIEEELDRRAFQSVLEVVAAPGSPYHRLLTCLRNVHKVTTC
Pf apPOL inh = Pf-apPOL DNA polymerase inhibition | Recombinant Pf-apPOL, molecular beacon fluorescence, 1.5 h | inhibition, % at 10 µM | actives 0.25% (n = 210,000)
A number is an active result; ! = not active in a repeat. This is one part of a sample in which hits are shown more often than they occur. No stated cut-off is given here; in the data, active means inhibition above about 50%; inactive means the rest.

What do the screens show for `Cc1ccc(-c2ncc(C(=O)Nc3ccc(Cl)cc3)c(-c3ccncc3)n2)cc1`?
mHTT-CaM PPI inh: inactive; Pf apPOL inh: 65

How did CCCN(C)C(=O)c1ccc(-c2ccnc(N3CCCC3)n2)cc1 do in these assays?
mHTT-CaM PPI inh: inactive; Pf apPOL inh: inactive

Results for O=C(CCc1ccccc1)NC(c1cccs1)c1ccc2cccnc2c1O (centres undefined) ?
mHTT-CaM PPI inh: inactive; Pf apPOL inh: inactive

How did O=[N+]([O-])c1cc(C(F)(F)F)ccc1Sc1ccccc1 do in these assays?
mHTT-CaM PPI inh: 55.0; Pf apPOL inh: inactive

What do the screens show for `Cc1ccc(N(CC(=O)Nc2ccc(C(N)=O)cc2)S(=O)(=O)c2ccc(F)cc2)cc1`?
mHTT-CaM PPI inh: inactive; Pf apPOL inh: inactive

What do the screens show for `Cc1cccc(CN2C(=O)CCc3c(C)nc(-c4ccncc4)nc32)c1`?
mHTT-CaM PPI inh: inactive; Pf apPOL inh: inactive

Results for O=C(c1cccc(F)c1)N(CCCn1ccnc1)c1nc2c(F)cccc2s1 ?
mHTT-CaM PPI inh: inactive; Pf apPOL inh: inactive

Results for O=C1CCN(CCc2ccccc2)CCN1[C@H](CSc1ccccc1)c1ccccc1 ?
mHTT-CaM PPI inh: 100.2; Pf apPOL inh: inactive

How did NC(=S)NN=Cc1ccccc1 do in these assays?
Pf apPOL inh: inactive

Results for Cc1ccc(NCCNS(=O)(=O)c2ccc(-c3csc(C)n3)s2)nn1 ?
mHTT-CaM PPI inh: 99; Pf apPOL inh: inactive

How did O=C(c1ccc2c(c1)CC(=O)N2Cc1ccccc1)N1CCCCC1 do in these assays?
mHTT-CaM PPI inh: inactive; Pf apPOL inh: inactive

Results for COc1ccc(CNC(=O)N2CC(C(=O)N3CCCC3)C3(CCOCC3)C2)cc1 (centres undefined) ?
mHTT-CaM PPI inh: inactive; Pf apPOL inh: inactive

What do the screens show for `COc1ccccc1CC(=O)N1CCCC1c1ccc(Cl)cc1` (centres undefined)?
mHTT-CaM PPI inh: 59; Pf apPOL inh: inactive

How did Cc1ccc(Nc2nc(-c3ccncc3)cs2)cc1 do in these assays?
mHTT-CaM PPI inh: inactive; Pf apPOL inh: inactive

What do the screens show for `Cc1nc(SCc2ccccc2)[nH]c(=O)c1CC(=O)O`?
mHTT-CaM PPI inh: inactive; Pf apPOL inh: inactive

How did O=[N+]([O-])c1ccc2c(c1)S(=O)(=O)c1cc([N+](=O)[O-])ccc1-2 do in these assays?
mHTT-CaM PPI inh: inactive; Pf apPOL inh: inactive

What do the screens show for `NC(=O)c1ccccc1N=Cc1ccc([N+](=O)[O-])o1`?
mHTT-CaM PPI inh: inactive; Pf apPOL inh: inactive

What do the screens show for `Cc1ccc(NC(=O)CN2C(=O)C(c3ccccc3)=NC23CCCCC3)cc1`?
mHTT-CaM PPI inh: inactive; Pf apPOL inh: inactive

How did CCOc1ccc(C2CC(=O)C3=C(C2)Nc2ccccc2NC3c2cccc(O)c2)cc1OC (centres undefined) do in these assays?
mHTT-CaM PPI inh: inactive; Pf apPOL inh: inactive

Results for COc1ccc(-n2cc(C(=O)NC(C)C)nn2)cc1 ?
mHTT-CaM PPI inh: inactive; Pf apPOL inh: inactive

How did C=CCn1c(=N)n(CC(O)c2ccc(Br)cc2)c2ccccc21 (centres undefined) do in these assays?
mHTT-CaM PPI inh: inactive; Pf apPOL inh: inactive

What do the screens show for `COc1ccc(-n2nc(C(=O)NCC(=O)NCc3ccccc3)c3ccccc3c2=O)cc1Cl`?
mHTT-CaM PPI inh: 98; Pf apPOL inh: inactive

How did CCc1cc2c(N3CCCC(C(=O)N(C)C)C3)nccc2s1 (centres undefined) do in these assays?
mHTT-CaM PPI inh: inactive; Pf apPOL inh: inactive

Results for COc1ccccc1C(=O)N1CCCC1c1ccccc1C (centres undefined) ?
mHTT-CaM PPI inh: inactive; Pf apPOL inh: inactive

Results for COc1ccc(OC)c(-c2c(C)c3cc(OC(=O)c4ccco4)ccc3oc2=O)c1 ?
mHTT-CaM PPI inh: inactive; Pf apPOL inh: inactive

How did COc1ccc(/C=C2/C(=O)N(c3ccccc3)N=C2C)cc1[N+](=O)[O-] do in these assays?
mHTT-CaM PPI inh: inactive; Pf apPOL inh: inactive

Results for CC(=O)Nc1cc(C(=O)NCCN2CCCCC2)c2ccc(C)nc2c1 ?
mHTT-CaM PPI inh: inactive; Pf apPOL inh: inactive

Results for Cc1ccc2ccc3ccc(C)nc3c2n1 ?
mHTT-CaM PPI inh: inactive

How did N#CCc1nn(-c2ccccc2)c(N)c1C#N do in these assays?
mHTT-CaM PPI inh: inactive; Pf apPOL inh: inactive

How did O=C(c1ccncc1)N1CCN(c2[nH]ncc2-c2ccncc2)CC1 do in these assays?
mHTT-CaM PPI inh: inactive; Pf apPOL inh: inactive

What do the screens show for `O=C(CN1C(=O)C(c2ccccc2)=NC12CCCCC2)Nc1ccc(F)cc1`?
mHTT-CaM PPI inh: inactive; Pf apPOL inh: inactive

Results for COc1cc(O)c(C(CCN2CCCC2)c2ccc3c(c2)OCO3)c(OC)c1 (centres undefined) ?
mHTT-CaM PPI inh: inactive; Pf apPOL inh: inactive

What do the screens show for `Cc1c(C)n(CC(O)CNc2ccccc2)c2ccccc12` (centres undefined)?
mHTT-CaM PPI inh: 54; Pf apPOL inh: inactive

Results for Cn1nccc1C(=O)N1CCCC1c1nc(-c2ccc(F)cc2F)no1 (centres undefined) ?
mHTT-CaM PPI inh: inactive; Pf apPOL inh: inactive

What do the screens show for `CCc1ccc(S(=O)(=O)N=C2C=CC(=O)c3ccccc32)cc1`?
mHTT-CaM PPI inh: 93.0; Pf apPOL inh: inactive

How did Cc1nc(C)c2c(n1)N(CC1CCCCC1)C(=O)CC2 do in these assays?
mHTT-CaM PPI inh: inactive; Pf apPOL inh: 50

Results for CCC(CC)C(=O)N1CCc2c(c(C(=O)NCc3ccccc3)nn2C)C1 ?
mHTT-CaM PPI inh: 51; Pf apPOL inh: inactive

How did O=[N+]([O-])c1cc2c(cc1C=Nc1ccc(Cl)c(Cl)c1)OCO2 do in these assays?
mHTT-CaM PPI inh: inactive; Pf apPOL inh: inactive

How did CCCNc1c(N)cc(C(F)(F)F)cc1[N+](=O)[O-] do in these assays?
mHTT-CaM PPI inh: 55; Pf apPOL inh: inactive

How did COc1ccccc1NS(=O)(=O)c1cc(C(=O)Nc2ccccc2)ccc1C do in these assays?
mHTT-CaM PPI inh: inactive; Pf apPOL inh: inactive

Results for O=C(/C=C/c1ccc(-c2ccc(F)cc2)o1)c1cccs1 ?
mHTT-CaM PPI inh: 91; Pf apPOL inh: inactive

How did Cc1nc2c(C(=O)NCc3ccccc3)cnn2c(C)c1Cc1cccc(Br)c1 do in these assays?
mHTT-CaM PPI inh: 66; Pf apPOL inh: inactive

What do the screens show for `O=C1C(=Cc2ccc(Br)cc2)Oc2c1ccc(O)c2CN1CCCC1`?
mHTT-CaM PPI inh: inactive; Pf apPOL inh: inactive

What do the screens show for `O=C(Nc1ncccn1)c1c(O)c2cccc3c2n(c1=O)CCC3`?
mHTT-CaM PPI inh: 56; Pf apPOL inh: inactive

How did CCOc1ccc(C(=O)N(CC2COc3ccccc3C2)C(C)C)cc1 (centres undefined) do in these assays?
mHTT-CaM PPI inh: inactive; Pf apPOL inh: inactive

What do the screens show for `Cc1ccc(N2CCN(CC(O)c3ccc4c(c3)OCO4)CC2)cc1` (centres undefined)?
mHTT-CaM PPI inh: inactive; Pf apPOL inh: inactive

How did COc1ccc(CN2CC[C@H]3C=CC[C@@H](C(=O)Nc4ccc(Cl)c(C(F)(F)F)c4)[C@H]3C2=O)cc1OC do in these assays?
mHTT-CaM PPI inh: 56; Pf apPOL inh: inactive

What do the screens show for `COc1ccc(C2CC(=O)Oc3c(C(C)C)ccc(C)c32)cc1` (centres undefined)?
mHTT-CaM PPI inh: inactive; Pf apPOL inh: inactive

How did CCOc1ccccc1C(=O)n1cc(Cl)cn1 do in these assays?
mHTT-CaM PPI inh: inactive; Pf apPOL inh: 97.7!

What do the screens show for `O=C(CSc1nnc(-c2ccco2)c(-c2ccco2)n1)Nc1ccc(C(=O)O)cc1`?
mHTT-CaM PPI inh: inactive; Pf apPOL inh: inactive

How did COC(=O)c1ccc(C(=O)Nc2nnc(-c3cc(Cl)ccc3Cl)o2)cc1 do in these assays?
mHTT-CaM PPI inh: inactive; Pf apPOL inh: inactive

Results for COc1ccc(NC(=O)CN(c2cccc([N+](=O)[O-])c2)S(C)(=O)=O)cc1Cl ?
mHTT-CaM PPI inh: inactive; Pf apPOL inh: 64.7

What do the screens show for `O=C(NCCc1ccc(Cl)cc1)C1CCCN(S(=O)(=O)N2CCCC2)C1` (centres undefined)?
mHTT-CaM PPI inh: inactive; Pf apPOL inh: inactive

Source: PubChem (University of Kansas High Throughput Screening Laboratory)
